For assay [1], the target named is Death-associated protein kinase 1 (Homo sapiens) (UniProt P53355). The note with it: at 10 µM.
Assay [2] has as its target T1, Serine/threonine-protein kinase DCLK2 (Homo sapiens) (UniProt Q8N568).
T1 sequence (whole entry): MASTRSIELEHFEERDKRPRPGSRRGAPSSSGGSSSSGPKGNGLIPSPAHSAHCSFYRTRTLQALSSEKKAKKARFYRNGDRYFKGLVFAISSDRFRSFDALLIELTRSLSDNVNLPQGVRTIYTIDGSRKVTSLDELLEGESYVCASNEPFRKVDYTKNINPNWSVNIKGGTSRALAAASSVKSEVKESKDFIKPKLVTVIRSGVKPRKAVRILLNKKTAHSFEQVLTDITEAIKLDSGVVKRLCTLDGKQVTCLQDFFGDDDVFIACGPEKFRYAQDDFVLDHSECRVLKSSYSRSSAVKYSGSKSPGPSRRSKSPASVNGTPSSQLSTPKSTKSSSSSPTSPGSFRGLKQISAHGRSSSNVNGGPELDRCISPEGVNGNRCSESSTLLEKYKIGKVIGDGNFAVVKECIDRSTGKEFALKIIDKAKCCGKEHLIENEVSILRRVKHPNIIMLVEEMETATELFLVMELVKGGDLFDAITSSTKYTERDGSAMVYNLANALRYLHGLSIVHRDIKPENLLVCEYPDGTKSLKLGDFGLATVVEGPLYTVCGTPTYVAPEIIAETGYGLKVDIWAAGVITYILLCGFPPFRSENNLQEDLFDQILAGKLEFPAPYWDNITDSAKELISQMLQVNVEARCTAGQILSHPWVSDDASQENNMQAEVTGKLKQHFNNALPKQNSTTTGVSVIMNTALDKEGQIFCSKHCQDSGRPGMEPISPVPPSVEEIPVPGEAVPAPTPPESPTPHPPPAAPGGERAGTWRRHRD
The note with it: at 1 µM.

For assay [3], the target named is T1, Serine/threonine-protein kinase DCLK2 (Homo sapiens). To be noted: at 10 µM.
Assay [4] has as its target T2, Discoidin domain-containing receptor 2 (Homo sapiens) (UniProt Q16832).
T2 sequence (whole entry): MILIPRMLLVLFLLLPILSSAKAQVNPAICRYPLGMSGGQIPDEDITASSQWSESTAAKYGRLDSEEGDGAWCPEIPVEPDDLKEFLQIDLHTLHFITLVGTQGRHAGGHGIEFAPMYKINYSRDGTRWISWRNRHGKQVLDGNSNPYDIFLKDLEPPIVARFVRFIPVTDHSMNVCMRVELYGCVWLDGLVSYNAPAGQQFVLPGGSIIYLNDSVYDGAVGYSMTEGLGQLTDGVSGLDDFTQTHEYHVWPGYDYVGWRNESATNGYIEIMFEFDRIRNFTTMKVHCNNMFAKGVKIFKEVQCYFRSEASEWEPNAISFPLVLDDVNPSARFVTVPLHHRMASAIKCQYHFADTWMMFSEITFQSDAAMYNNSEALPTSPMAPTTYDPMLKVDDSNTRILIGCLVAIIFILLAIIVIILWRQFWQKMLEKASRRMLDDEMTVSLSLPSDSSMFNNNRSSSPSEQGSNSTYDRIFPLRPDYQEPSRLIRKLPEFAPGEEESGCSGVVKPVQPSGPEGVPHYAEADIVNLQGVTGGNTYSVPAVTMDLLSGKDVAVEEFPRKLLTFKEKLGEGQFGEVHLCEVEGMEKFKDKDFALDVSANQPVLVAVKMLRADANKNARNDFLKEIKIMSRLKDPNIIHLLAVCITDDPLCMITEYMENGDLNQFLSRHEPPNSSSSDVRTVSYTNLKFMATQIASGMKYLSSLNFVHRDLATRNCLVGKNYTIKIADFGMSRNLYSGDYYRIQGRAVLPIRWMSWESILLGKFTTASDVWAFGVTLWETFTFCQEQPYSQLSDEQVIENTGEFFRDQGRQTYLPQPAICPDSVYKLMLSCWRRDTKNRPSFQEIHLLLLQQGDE
To be noted: at 10 µM.

Assay [5] concerns the target T3, Myotonin-protein kinase (Homo sapiens) (UniProt Q09013).
T3 sequence (whole entry): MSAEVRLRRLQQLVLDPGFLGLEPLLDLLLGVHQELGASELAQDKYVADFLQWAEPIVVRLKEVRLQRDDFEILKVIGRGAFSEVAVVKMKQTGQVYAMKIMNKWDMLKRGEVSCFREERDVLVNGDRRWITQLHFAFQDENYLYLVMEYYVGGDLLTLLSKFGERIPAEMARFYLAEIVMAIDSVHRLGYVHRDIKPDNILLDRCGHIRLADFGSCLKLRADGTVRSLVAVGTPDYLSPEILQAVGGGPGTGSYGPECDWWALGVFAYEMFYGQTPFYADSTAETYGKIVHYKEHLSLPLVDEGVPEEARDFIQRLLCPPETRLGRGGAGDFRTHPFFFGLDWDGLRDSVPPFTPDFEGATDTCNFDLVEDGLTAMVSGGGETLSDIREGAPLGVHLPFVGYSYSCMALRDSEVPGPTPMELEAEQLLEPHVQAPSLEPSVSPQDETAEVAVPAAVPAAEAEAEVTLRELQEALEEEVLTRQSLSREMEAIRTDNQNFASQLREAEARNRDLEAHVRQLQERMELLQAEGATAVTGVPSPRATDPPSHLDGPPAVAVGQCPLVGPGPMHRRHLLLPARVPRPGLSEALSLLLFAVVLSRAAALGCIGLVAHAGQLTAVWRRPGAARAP
To be noted: at 1 µM.

Assay [6] has as its target T3, Myotonin-protein kinase (Homo sapiens). The note with it: at 10 µM.
Assay [7] has as its target T4, Dual specificity tyrosine-phosphorylation-regulated kinase 2 (Homo sapiens) (UniProt Q92630).
T4 sequence (whole entry): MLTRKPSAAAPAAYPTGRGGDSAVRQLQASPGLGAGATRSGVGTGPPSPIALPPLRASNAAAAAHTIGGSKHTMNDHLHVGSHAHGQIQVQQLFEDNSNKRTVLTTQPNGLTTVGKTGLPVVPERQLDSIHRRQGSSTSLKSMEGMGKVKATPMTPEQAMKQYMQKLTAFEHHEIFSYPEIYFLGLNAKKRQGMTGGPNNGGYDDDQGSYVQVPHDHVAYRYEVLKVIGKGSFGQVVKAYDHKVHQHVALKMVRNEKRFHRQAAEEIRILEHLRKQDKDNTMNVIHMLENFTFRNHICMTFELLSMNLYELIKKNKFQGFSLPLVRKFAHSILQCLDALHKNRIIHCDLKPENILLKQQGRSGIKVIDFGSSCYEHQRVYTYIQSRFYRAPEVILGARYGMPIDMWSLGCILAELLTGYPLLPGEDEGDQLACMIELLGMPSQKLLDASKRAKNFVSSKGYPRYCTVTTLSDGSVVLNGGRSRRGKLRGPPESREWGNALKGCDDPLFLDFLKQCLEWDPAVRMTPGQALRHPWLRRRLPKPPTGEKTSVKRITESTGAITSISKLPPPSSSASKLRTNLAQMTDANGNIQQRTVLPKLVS
The note with it: at 1 µM.

The target in assay [8] is T4, Dual specificity tyrosine-phosphorylation-regulated kinase 2 (Homo sapiens). The note with it: at 10 µM.
The target of assay [9] is T5, Ephrin type-A receptor 1 (Homo sapiens) (UniProt P21709).
T5 sequence (whole entry): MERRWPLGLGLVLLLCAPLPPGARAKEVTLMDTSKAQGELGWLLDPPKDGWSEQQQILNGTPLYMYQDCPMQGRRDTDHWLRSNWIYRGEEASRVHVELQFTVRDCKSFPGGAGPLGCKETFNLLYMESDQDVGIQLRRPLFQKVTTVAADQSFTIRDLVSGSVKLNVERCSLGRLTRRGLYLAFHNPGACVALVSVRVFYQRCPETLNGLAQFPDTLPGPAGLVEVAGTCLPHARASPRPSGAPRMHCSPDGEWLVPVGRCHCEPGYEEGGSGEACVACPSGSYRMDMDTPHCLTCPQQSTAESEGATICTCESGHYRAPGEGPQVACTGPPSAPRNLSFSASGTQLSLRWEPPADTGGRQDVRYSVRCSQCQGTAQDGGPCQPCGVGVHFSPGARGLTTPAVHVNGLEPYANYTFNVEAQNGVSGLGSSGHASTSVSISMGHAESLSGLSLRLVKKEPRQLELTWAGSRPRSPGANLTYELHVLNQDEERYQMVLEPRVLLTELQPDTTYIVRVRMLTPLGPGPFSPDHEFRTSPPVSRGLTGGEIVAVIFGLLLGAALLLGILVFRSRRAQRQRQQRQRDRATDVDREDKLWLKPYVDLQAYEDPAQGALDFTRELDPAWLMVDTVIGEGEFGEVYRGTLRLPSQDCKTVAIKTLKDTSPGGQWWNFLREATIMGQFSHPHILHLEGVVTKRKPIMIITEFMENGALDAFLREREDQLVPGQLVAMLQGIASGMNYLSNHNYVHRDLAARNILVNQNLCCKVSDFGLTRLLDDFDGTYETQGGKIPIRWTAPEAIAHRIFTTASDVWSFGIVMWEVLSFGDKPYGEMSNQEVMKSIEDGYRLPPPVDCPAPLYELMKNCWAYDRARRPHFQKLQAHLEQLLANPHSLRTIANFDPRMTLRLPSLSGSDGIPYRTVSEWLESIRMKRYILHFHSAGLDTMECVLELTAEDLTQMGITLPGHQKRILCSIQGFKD
The note with it: at 1 µM.

For assay [10], the target named is T5, Ephrin type-A receptor 1 (Homo sapiens). The note with it: at 10 µM.
Assay [11] addresses Death-associated protein kinase 2 (Homo sapiens) (UniProt Q9UIK4). The note with it: at 1 µM.
For assay [12], the target named is T2, Discoidin domain-containing receptor 2 (Homo sapiens). To be noted: at 1 µM.
Assay [13] concerns the target Ephrin type-A receptor 2 (Homo sapiens) (UniProt P29317). To be noted: at 1 µM.
The target is the same in assay [14]. The note with it: at 10 µM.
In assay [15] the target is T6, Ephrin type-A receptor 3 (Homo sapiens) (UniProt P29320).
T6 sequence (whole entry): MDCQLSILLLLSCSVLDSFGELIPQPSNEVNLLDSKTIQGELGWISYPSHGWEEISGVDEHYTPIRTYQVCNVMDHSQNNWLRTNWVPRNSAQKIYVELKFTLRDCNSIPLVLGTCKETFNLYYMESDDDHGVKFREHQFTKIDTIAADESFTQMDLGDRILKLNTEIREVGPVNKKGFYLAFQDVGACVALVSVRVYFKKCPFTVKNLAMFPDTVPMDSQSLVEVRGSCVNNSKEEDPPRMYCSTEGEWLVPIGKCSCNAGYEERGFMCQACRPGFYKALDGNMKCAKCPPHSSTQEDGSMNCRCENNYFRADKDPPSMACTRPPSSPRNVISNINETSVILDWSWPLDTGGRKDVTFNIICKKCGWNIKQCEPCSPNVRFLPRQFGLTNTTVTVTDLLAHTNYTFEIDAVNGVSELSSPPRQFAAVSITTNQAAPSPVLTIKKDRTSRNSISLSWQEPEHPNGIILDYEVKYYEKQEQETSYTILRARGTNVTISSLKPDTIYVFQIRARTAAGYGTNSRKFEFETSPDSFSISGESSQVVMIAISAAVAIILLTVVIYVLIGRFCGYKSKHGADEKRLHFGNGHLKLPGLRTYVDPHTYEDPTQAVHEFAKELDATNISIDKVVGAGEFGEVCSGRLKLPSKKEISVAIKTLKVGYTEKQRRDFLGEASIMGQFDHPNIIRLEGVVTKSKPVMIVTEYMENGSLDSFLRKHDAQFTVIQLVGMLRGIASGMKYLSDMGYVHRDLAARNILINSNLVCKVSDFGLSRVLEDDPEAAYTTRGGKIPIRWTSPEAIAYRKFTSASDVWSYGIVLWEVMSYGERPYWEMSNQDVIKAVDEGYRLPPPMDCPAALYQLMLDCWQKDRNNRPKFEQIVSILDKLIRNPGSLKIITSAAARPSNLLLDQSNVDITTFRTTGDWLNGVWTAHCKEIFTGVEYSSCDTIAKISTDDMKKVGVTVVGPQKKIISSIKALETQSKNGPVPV
The note with it: at 1 µM.

Assay [16] concerns the target T7, Serine/threonine-protein kinase 17A (Homo sapiens) (UniProt Q9UEE5).
T7 sequence (whole entry): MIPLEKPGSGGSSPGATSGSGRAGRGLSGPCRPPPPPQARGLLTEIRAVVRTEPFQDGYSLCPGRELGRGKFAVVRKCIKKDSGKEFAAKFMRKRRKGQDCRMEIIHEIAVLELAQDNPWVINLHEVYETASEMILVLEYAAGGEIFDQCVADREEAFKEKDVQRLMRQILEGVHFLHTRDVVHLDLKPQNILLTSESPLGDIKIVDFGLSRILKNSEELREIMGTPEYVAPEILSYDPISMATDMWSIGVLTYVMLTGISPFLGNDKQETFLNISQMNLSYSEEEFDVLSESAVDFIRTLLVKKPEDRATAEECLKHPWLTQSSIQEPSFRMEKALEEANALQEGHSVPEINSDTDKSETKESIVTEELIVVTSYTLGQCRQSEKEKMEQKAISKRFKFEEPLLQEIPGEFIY
To be noted: at 1 µM.

Assay [17] deals with T7, Serine/threonine-protein kinase 17A (Homo sapiens). The note with it: at 10 µM.

Chain of Death-associated protein kinase 1 (Homo sapiens) (P53355 whole entry, looked up): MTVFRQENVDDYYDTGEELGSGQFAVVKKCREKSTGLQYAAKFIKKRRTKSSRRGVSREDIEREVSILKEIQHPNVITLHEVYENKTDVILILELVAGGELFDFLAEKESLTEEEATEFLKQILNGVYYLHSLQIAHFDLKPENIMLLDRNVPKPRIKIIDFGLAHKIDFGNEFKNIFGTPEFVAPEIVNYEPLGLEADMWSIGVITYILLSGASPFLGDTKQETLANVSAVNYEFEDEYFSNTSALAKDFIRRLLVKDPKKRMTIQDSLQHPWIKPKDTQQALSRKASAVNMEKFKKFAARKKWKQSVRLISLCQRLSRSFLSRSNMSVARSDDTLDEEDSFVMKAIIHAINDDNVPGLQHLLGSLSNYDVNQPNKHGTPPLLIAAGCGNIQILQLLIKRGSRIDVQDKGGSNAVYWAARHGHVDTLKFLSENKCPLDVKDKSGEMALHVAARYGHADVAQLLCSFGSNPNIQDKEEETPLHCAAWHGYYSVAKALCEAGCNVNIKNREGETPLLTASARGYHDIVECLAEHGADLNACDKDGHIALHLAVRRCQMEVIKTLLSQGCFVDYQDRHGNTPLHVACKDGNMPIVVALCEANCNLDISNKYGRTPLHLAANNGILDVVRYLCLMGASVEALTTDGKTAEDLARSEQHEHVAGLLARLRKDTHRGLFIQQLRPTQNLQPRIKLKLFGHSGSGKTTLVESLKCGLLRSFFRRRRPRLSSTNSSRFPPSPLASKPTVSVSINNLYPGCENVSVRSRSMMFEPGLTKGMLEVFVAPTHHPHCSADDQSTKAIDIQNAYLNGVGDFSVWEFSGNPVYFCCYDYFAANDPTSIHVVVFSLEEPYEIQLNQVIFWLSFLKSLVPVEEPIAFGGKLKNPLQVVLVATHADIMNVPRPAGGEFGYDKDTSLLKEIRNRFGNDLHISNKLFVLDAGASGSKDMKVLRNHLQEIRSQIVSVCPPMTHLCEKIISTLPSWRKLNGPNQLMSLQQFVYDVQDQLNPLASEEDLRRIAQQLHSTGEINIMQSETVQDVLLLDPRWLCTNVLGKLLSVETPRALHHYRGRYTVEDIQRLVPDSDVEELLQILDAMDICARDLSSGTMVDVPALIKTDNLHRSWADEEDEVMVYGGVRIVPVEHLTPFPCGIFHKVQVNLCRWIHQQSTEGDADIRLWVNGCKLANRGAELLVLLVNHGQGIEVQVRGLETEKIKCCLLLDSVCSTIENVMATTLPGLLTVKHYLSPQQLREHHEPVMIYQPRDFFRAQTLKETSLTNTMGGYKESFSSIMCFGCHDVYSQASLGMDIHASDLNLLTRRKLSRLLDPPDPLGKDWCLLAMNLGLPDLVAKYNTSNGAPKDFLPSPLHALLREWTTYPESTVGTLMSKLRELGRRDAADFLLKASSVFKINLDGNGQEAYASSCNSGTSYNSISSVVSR
Chain of Ephrin type-A receptor 2 (Homo sapiens) (P29317 whole entry): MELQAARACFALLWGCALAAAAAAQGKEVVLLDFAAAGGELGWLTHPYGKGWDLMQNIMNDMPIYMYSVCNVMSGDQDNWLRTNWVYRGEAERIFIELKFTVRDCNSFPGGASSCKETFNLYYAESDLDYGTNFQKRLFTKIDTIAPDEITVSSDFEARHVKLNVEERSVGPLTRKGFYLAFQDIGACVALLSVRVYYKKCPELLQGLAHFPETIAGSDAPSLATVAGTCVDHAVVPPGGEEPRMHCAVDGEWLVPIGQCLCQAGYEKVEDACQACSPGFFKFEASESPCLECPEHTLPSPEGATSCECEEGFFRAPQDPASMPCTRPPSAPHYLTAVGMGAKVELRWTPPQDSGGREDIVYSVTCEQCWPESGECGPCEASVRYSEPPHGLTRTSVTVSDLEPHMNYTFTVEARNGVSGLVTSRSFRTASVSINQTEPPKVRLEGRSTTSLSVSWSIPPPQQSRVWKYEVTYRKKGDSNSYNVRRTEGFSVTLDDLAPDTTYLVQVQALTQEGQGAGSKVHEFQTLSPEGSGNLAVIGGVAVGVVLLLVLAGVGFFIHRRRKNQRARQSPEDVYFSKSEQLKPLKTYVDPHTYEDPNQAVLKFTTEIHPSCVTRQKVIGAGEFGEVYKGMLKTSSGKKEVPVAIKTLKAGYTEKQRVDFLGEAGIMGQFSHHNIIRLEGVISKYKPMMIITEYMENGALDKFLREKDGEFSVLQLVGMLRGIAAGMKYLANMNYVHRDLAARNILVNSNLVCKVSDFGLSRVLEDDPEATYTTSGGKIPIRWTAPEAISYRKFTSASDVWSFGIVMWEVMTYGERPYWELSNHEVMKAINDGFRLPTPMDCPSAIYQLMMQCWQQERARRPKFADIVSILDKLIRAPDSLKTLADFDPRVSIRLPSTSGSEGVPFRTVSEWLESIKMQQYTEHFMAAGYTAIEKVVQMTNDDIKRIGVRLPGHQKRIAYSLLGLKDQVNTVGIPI
Chain of Death-associated protein kinase 2 (Homo sapiens) (Q9UIK4 whole entry, looked up, the tested form may be a part): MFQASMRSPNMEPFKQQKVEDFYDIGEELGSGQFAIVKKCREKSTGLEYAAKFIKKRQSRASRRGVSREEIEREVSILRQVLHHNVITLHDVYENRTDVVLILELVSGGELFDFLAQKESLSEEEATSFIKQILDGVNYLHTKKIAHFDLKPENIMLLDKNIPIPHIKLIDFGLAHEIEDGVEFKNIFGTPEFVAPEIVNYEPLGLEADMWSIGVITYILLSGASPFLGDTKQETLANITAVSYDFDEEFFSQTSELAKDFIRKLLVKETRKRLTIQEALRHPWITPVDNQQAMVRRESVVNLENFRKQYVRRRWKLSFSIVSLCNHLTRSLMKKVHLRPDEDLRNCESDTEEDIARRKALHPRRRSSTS

For the compound `Cc1cccc(-c2[nH]c(C(C)(C)C)nc2-c2ccc3c(c2)OCO3)n1`, the residual activity is 77% in assay [1]; 86% in [2]; 99% in assay [3]; 98% in assay [4]; 145% in [5]; 143% in [6]. The residual activity in assay [7] was 94%; in assay [8], 104%; in [9] it was 90%; in assay [10] it was 106%.

As for `c1ccc(-c2n[nH]cc2-c2ccnc3ccccc23)nc1`, the residual activity in [1] stood at 88%; in assay [11], 103%; in [3] it was 101%; in assay [12], 102%; in [4] it was 98%; in assay [5], 127%. Moreover, the residual activity in assay [6] was found to be 140%; in assay [7], 89%; in assay [8], 104%; in [9] it was 90%; in assay [10] it was 90%; in assay [13], 102%. Moreover, the residual activity in [14] is 95%; in [15] it was 99%.

In the case of `c1ccc(-c2n[nH]c3c2oc2ccccc23)cc1`, the residual activity in [1] came out at 98%; in assay [2], 82%; in assay [3], 74%; in assay [5], 146%; in assay [6], 121%; in assay [16], 43%. The residual activity in assay [17] is 5%; in [7] it was 83%; in assay [8], 71%; in [9], 98%; in assay [10], 99%.

The record behind these values is ChEMBL document CHEMBL2218924, “A broad activity screen in support of a chemogenomic map for kinase signalling research and drug discovery” (Biochem J, 2013).
